Experimental data: the supplement of paper PMC10933113
Structures can show the parent of a compound that is named as a salt. ± gives the uncertainty stated by the source.

These compounds were tested on THP-1 (assay: CD86 surface expression induction over DMSO control (% over DMSO); higher = stronger dendritic cell activation). Conditions: exposure time: 24 h.
Protocol: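 hCLAT-like CD54 and CD86 surface expression on THP1 cells after 24 h exposure at a single concentration (highest non-cytotoxic concentration, or 100-200 µM if not cytotoxic). Flow cytometry (iQue) was run on 5,000 live cells.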

SMILES	CD86 surface expression induction
COc1ccc(-c2cc(=S)ss2)cc1 [Anethole trithione] (100 µM)	-4.63 ± 2.6
CO[C@@]12[C@H](COC(N)=O)C3=C(C(=O)C(C)=C(N)C3=O)N1C[C@@H]1N[C@@H]12 [Mitomycin C] (100 µM)	60.5 ± 16
COc1ccc2cc(CCC(C)=O)ccc2c1 [Nabumetone] (100 µM)	-3.23 ± 4.6
CCCCCCCCCCCCOCCO [2-(Dodecyloxy)ethanol] (200 µM)	57 ± 59
Cc1ccc(O)c2ncccc12 [Tiliquinol] (10 µM)	43.2 ± 60
CC(C)(C)c1ccc(S)cc1 [4-tert-Butylbenzenethiol] (200 µM)	12.9 ± 21
O=C1OC(OC(=O)c2cccnc2Nc2cccc(C(F)(F)F)c2)c2ccccc21 (stereo not given) [Talniflumate] (100 µM)	-7.81 ± 1
CCCOc1ccc2[nH]c(NC(=O)OC)nc2c1 [Oxibendazole] (100 µM)	-3.54 ± 40
CC(C)c1ccc2cc(C(C)C)ccc2c1 [2,6-Diisopropylnaphthalene] (200 µM)	18.9 ± 22
CCOc1ccc2nc3cc(N)ccc3c(N)c2c1 [Ethacridine lactate monohydrate] (200 µM)	42.2 ± 53
Cc1ccc(O)c(-n2nc3ccccc3n2)c1 [2-(2H-Benzotriazol-2-yl)-4-methylphenol] (100 µM)	-18.9 ± 28
CC(C(=O)O)c1ccc(/C=C2\CCCCC2=O)cc1 (stereo not given) [Pelubiprofen] (100 µM)	-4.77 ± 4.1
Clc1ccccc1-c1nc(-c2ccncc2)no1 [Pifexole] (100 µM)	3.84 ± 13
Cc1cccc(N(C)C(=S)Oc2ccc3c(c2)C2CCC3C2)c1 (stereo not given) [Tolciclate] (100 µM)	-1.12 ± 6
Nc1ccc(/N=N/c2ccccc2)c(N)n1 [Phenazopyridine hydrochloride] (100 µM)	-8.42 ± 5.7
Oc1c(I)cc(Cl)c2cccnc12 [Clioquinol] (100 µM)	64.9 ± 88
Cc1c2ccccc2c(C)c2c1ccc1ccccc12 [7,12-Dimethylbenzanthracene] (10 µM)	47.5 ± 61
Nc1cc(Cl)c(O)c(Cl)c1 [4-Amino-2,6-dichlorophenol] (100 µM)	-14.4 ± 29
O=C(Nc1ncc([N+](=O)[O-])s1)c1cccs1 [Tenonitrozole] (10 µM)	-9.19 ± 11
CCCCNC(=S)NCCCC [N,N'-Dibutylthiourea] (10 µM)	-9.37 ± 9.2

SMILES	CD86 surface expression induction
CCCCCCCCCCCCCCCC[N+](C)(C)Cc1ccccc1 [Benzylhexadecyldimethylammonium chloride] (10 µM)	57.5 ± 17
COc1cc(Nc2c(C#N)cnc3cc(OCCCN4CCN(C)CC4)c(OC)cc23)c(Cl)cc1Cl [Bosutinib] (100 µM)	5.12 ± 41
C/C=C/C=C/CCCCCCCO [Codlelure] (200 µM)	-13 ± 6
Clc1ccc2c(c1)Nc1ccccc1S2 [2-Chlorophenothiazine] (100 µM)	-11 ± 14
CC1=C(/C=C/C(C)=C/C=C/C(C)=C/C=O)C(C)(C)CCC1 [13-cis-Retinal (Vitamin A aldehyde)] (100 µM)	64.3 ± 98
CCN(CC)c1ccc(C(=O)c2ccccc2C(=O)O)c(O)c1 [2-[4-(Diethylamino)-2-hydroxybenzoyl]benzoic acid] (10 µM)	-12.1 ± 11
O=C(O)Cc1cc(I)c(Oc2cc(I)c(O)c(I)c2)c(I)c1 [Tetrac] (100 µM)	12.3 ± 2
CC[C@@]1(O)C(=O)OCc2c1cc1n(c2=O)Cc2c-1nc1ccccc1c2/C=N/OC(C)(C)C [Gimatecan] (10 µM)	25.6 ± 10
Cn1sccc1=O [2-Methyl-4-isothiazolin-3-one hydrochloride] (10 µM)	-16.2 ± 4.7
CCCCCCCC(=O)Oc1c(Br)cc(C#N)cc1Br [Bromoxynil octanoate] (100 µM)	-3.51 ± 5
Cc1c(C)n(Cc2ccccc2)c2ccc(C(=O)OCCN(C)C)cc12 [Indocate] (200 µM)	67.3 ± 61
CCc1oc2ccccc2c1C(=O)c1cc(I)c(O)c(I)c1 [Benziodarone] (100 µM)	7.99 ± 3.4
CC(O)C#CC(C)O (stereo not given) [Hex-3-yne-2,5-diol] (10 µM)	0.05 ± 2.9
Oc1ccc2ccccc2c1N=Nc1ccccc1 [C.I. Solvent Yellow 14] (200 µM)	3.18 ± 3.5
C/C=C/C=C/C=O [2,4-Hexadienal] (200 µM)	4.48 ± 7.5
O=CC(=O)c1ccccc1 [Phenyl glyoxal] (100 µM)	4.41 ± 2
c1ccc(SCCSc2ccccc2)cc1 [1,2-Bis(phenylthio)ethane] (100 µM)	-2.45 ± 2.3
Oc1ccc2cc(SSc3ccc4cc(O)ccc4c3)ccc2c1 [6-Hydroxy-2-naphthyl disulfide] (100 µM)	67.2 ± 57
O=C1c2cccc(O)c2C(=O)c2c(O)cc(CO)cc21 [Aloe-emodin] (100 µM)	4.61 ± 9.4
CCCCC1C(=O)N(c2ccccc2)N(c2ccc(O)cc2)C1=O (stereo not given) [Oxyphenbutazone] (10 µM)	24.6 ± 15
